IL-1B inflam inh: inflammasome signaling inhibition, IL-1 beta readout; THP-1 LPS/ATP IL-1B secretion, AlphaLISA, 16 h; hits give low values; activity change, % at 57.5 µM; 360,000 compounds, 4.7% hits; AID 743279; in the data active means activity change below about -50%; inconclusive means mostly about -30% to -49%; further: on the % scale 0 is the no-effect control and ±100 the full control effect
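THP-1 cells pretreated 1 hr with compounds (up to 57.5 uM final), then stimulated with LPS (250 ng/mL final) plus ATP (1.25 mM final); secreted IL-1B measured by AlphaLISA after 16 hr, decreased signal indicating inhibition.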
TGFb inhibitor: blocks TGF-b signaling | Potency, µM (top dose mostly 46.1 µM), inactives show top-dose activity, negative = inhibition, actives largely listed as inhibitors | HepG2 CAGA-GFP TGF-b/SMAD3 reporter, GFP fluorescence, 18 h; TGF-beta stimulated, 500 pg/mL final | 410,000 compounds, 1.2% hits | AID 588855; further: potency means the concentration at half of the fitted maximal effect; on the % scale 0 is the no-effect control and ±100 the full control effect; nearly all actives have a fitted effect of over 65% in size
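First, reporter cells (HEPG2 CAGA-GFP) rested 2 h at 37 degrees C. Next, compounds were pinned in and TGF-beta added to 500 pg/mL final. After 18 h, GFP was imaged per cell and summed per well.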
TDP1 cell CPT: DT40-hTDP1 cell growth loss with CPT; chicken DT40 Tdp1-/-;hTDP1 cells + 20 nM CPT, ATP luminescence, 48 h; Potency, µM (doses to about 46.2 µM), for inactives: at the highest dose activity change, negative = growth inhibition, most hits filed as inhibitors; 420,000 compounds, 12% hits; AID 686979; further: potency means the concentration at half of the fitted maximal effect; on the % scale 0 is the no-effect control and ±100 the full control effect; nearly all actives have a fitted effect of over 55% in size
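Chicken DT40 Tdp1-/- cells complemented with human TDP1, 400 cells/well, exposed to compounds plus 20 nM camptothecin for at least 48 h at 37 C; viability read as ATP content by CellTiter-Glo luminescence.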
TDP1 inh: inhibitors of human tyrosyl-DNA phosphodiesterase TDP1 | recombinant TDP1, AlphaScreen DNA substrate cleavage | Potency, µM (top dose mostly 130 µM), for the others: top-dose activity change, negative = inhibition, hits mostly inhibitors | 350,000 compounds, 0.28% hits | AID 485290; further: potency means the concentration at half of the fitted maximal effect; on the % scale 0 is the no-effect control and ±100 the full control effect; nearly all actives have a fitted effect of over 40% in size
Target sequence (Q9NUW8 whole entry, looked up): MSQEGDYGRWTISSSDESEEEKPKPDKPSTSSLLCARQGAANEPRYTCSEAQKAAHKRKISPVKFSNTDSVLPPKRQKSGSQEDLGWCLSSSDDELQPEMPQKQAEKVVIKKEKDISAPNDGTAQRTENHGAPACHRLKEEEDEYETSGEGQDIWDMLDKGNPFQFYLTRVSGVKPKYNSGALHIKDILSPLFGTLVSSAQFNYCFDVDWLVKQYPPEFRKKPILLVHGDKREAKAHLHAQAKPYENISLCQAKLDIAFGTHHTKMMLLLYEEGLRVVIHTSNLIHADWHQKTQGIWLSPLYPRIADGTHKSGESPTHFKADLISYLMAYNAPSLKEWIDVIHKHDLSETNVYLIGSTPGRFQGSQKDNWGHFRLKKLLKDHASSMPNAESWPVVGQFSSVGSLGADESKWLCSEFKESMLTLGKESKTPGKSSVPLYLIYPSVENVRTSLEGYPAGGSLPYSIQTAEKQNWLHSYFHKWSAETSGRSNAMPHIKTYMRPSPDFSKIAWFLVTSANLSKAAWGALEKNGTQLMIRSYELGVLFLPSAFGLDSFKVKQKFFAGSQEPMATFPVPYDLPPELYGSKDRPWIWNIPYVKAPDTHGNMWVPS
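E. coli-derived human Tdp1, 1 nM final. Cpd preinc 15 min RT; substrate 15 nM final, 5 min RT; AS bead mix 10 ug/ml final, 10 min RT. Signal loss = tyrosine-FITC cleavage. No-enzyme wells = max signal.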
DT40 TDP1 no CPT: qHTS for Inhibitors of human tyrosyl-DNA phosphodiesterase 1 (TDP1): qHTS in cells in absence of CPT. DT40 Tdp1-/- hTDP1 cells, no CPT, ATP luminescence, 48 h. Potency, µM (top dose mostly 46.2 µM), for the others: top-dose activity change, negative = growth inhibition, actives largely listed as inhibitors. 420,000 compounds, 15% hits; further: potency means the concentration at half of the fitted maximal effect; on the % scale 0 is the no-effect control and ±100 the full control effect; nearly all actives have a fitted effect of over 55% in size
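Seeded 400 DT40-hTDP1 cells/well (vehicle DMSO, no 20 nM CPT); pinned compounds; ≥48 hr at 37 °C; CellTiter-Glo luminescence as viability measure.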
HepG2 tox: HepG2 cytotoxicity, counter-screen for TGF-b inhibitors; HepG2 CAGA-GFP viability, ATP luminescence, 18 h; Potency, µM (series often up to 46.1 µM), without a hit: at the top dose activity change, negative = cytotoxicity, actives largely listed as cytotoxic; 410,000 compounds, 0.76% hits; further: potency means the concentration at half of the fitted maximal effect
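CellTiter-Glo luminescence gave cytotoxicity after 18 hours at 37 degrees C. The cells were HepG2 CAGA-GFP in 1% FBS DMEM, stimulated with 500 pg/mL TGF-beta after compound addition. %Activity was normalised to no-cell wells (complete cell-killing) and DMSO (no toxicity), and curves were fitted and classified.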
Numbers without * were called inactive; ? = inconclusive; nt = no result given; [ ] = remark or other dose. Rows were chosen to be rich in hits. Some 19% of all compounds tested hit in one or more screens of this group. Unless noted, the call rests on the fitted dose curve; in most records, active means well fitted curve in the direction sought with a large enough effect; inconclusive means small, poorly fitted or top-dose-only effect, or another doubt; inactive means no such curve, though single readings can be large; an effect the other way counts as inactive or inconclusive.

SMILES | IL-1B inflam inh | TGFb inhibitor | TDP1 cell CPT | TDP1 inh | DT40 TDP1 no CPT | HepG2 tox
S=C(NCc1cccs1)Nc1cc(Cl)cc(Cl)c1 | -83* | 22µM* | ? | 0% | ? | -48%
CCCC(=O)NC(=S)Nc1ccc(NC(=O)c2cccs2)cc1 | -10 | 17% | -7% | 3% | -18% | -17%
CC(C)c1ccc(CN(C(=O)c2ccco2)C2CCS(=O)(=O)C2)cc1 (stereo not given) | 7 | 9% | -3% | -6% | -27% | 0%
Cc1cc(OCc2cc(C(=O)NC(C)c3cnn(C)c3)no2)cc(C)c1Cl (stereo not given) | -9 | -11% | 18µM* | nt | 16µM* | -27%
Cc1cc2nc(-c3ccc[nH]c3=O)[nH]c2cc1C | -14 | ? | 7.3µM* | nt | 10µM* | 0.89µM*
CS(=O)(=O)c1cccc(-c2nnc(NC(=O)c3ccc(S(=O)(=O)N4CCCC4)cc3)o2)c1 | -3 | -1% | -1% | nt | 3% | 9%
CCOC(=O)Cc1ccc(NC(=O)Nc2cc3c(cc2N2CCCCC2)n(C)c(=O)n3C)cc1 | nt | ? | 4.6µM* | -5% | 2.6µM* | -42%
CCN(CC)c1ccc(NC(=O)CSc2nc(C3CC3)nc3ccccc23)cc1C | -18 | -3% | 4.1µM* | -5% | 5.2µM* | -3%
Cc1nc2cc(NC(=O)[C@@H]3C[C@@H](Sc4ccccn4)CN3Cc3ccccc3)ccc2s1 | nt | nt | 5%[9.04 µM] | nt | -10% | nt
O=C(Nc1cc(S(=O)(=O)Nc2ccc(Cl)cc2)ccc1N1CCCCC1)c1ccc(F)cc1 | -66* | ? | 21µM* | 1% | 18µM* | -69%
COc1ccc(NS(=O)(=O)c2cc(NC(=O)c3cnc(C)cn3)ccc2N2CCCCC2)cc1 | -9 | -7% | ? | 3% | ? | 12%
CS(=O)(=O)N(CC(=O)N/N=C/c1ccccc1C(=O)O)c1cccc(Cl)c1Cl | 18 | -2% | -14% | 4% | 0% | 11%
CSc1c2c(nc3ncnn13)CCC2 | -10 | -1% | 17% | 2% | 0% | 1%
Cc1nc2scc(C)n2c(=O)c1S(=O)(=O)Nc1ccc(F)cc1 | -5 | 5% | -7% | 1% | -19% | 0%
CCN(C(=O)c1ccc2c(c1)N(Cc1cccc(Cl)c1)C(=O)c1ccccc1S2=O)c1ccccc1 (stereo not given) | nt | ? | ? | 5% | 16µM* | -13%
CN(C(=O)CSc1nc2ccc(NC(=O)c3cccs3)cc2s1)c1ccccc1 | nt | -7% | 23µM* | -4% | 16µM* | -20%
COc1cc(OC)cc(OCC(O)Cn2cnc3cc(C)c(C)cc32)c1 (stereo not given) | -5 | -23% | ? | 4% | 16µM* | -29%
COC(=O)c1ccc([C@H]2Nc3ccc(S(=O)(=O)Nc4ccc(F)cc4)cc3[C@H]3C=CC[C@H]32)cc1 | nt | ? | 3.7µM* | nt | 3.3µM* | -16%
Clc1ccc(-c2noc(CN(Cc3ccccn3)CC3CCCO3)n2)cc1 (stereo not given) | 5 | 1% | ? | 0% | 16µM* | -1%
O=C1CC(c2ccccc2)NN1 (stereo not given) | 18 | -13% | ? | 1% | ? | 4%
O=C(Cn1ncc2c3ccccc3n(Cc3cccc(Cl)c3)c2c1=O)NCCCN1CCCCC1 | nt | 2% | -2% | 5% | -14% | -2%
Cc1[nH]c(=O)[nH]c(=O)c1N1CCOCC1 | 67 | 9% | 9% | 1% | 15% | 1%
CCc1cnc2c(c1SCC(=O)N1CCCCC1)c(=O)n(C)c(=O)n2C | nt | 1% | ? | 3% | ? | -6%
CS(=O)(=O)N1CCCC(C(=O)N2CCN(c3cccc(Cl)c3)CC2)C1 (stereo not given) | -1 | 21% | 21µM* | -10% | ? | 8%
NNC(=O)c1oc2nc(-c3ccco3)cc(-c3ccco3)c2c1N | -53* | -20% | ? | nt | ? | 6%
SMILES | IL-1B inflam inh | TGFb inhibitor | TDP1 cell CPT | TDP1 inh | DT40 TDP1 no CPT | HepG2 tox
O=C(Nc1ccccc1)c1sccc1Oc1ccc([N+](=O)[O-])cc1F | -11 | -7% | 21µM* | 8% | 21µM* | -18%
COc1ccc(CC(=O)N2CCN(c3ccc(C4=NNC(=O)CC4C)cc3)CC2)cc1 (stereo not given) | -8 | -7% | ? | -3% | ? | 1%
CN(CC(=O)Nc1ccc(Cl)c(C(F)(F)F)c1)C(=O)CC1Sc2ccccc2NC1=O (stereo not given) | ? | ? | 13µM* | 2% | 13µM* | 12%
CC1CC(C)CN(C(=O)Cn2c(SCC(=O)N3CCc4ccccc4C3)nc3ccccc32)C1 (stereo not given) | -24 | ? | ? | 1%[56.1 µM] | 21µM* | 8%
CCS(=O)(=O)N1CC(=O)N(c2ccc(C)c(C)c2)C(C)(C(=O)NC2CCCCC2)C1 (stereo not given) | nt | -13% | -21% | -1% | -4% | -1%
CN(CC(=O)Nc1ccc(Cl)c(C(F)(F)F)c1)C(=O)c1cn2ccccc2n1 | -8 | ? | 13µM* | nt | 10µM* | -1%
Cc1ncnc2nc[nH]c12 | nt | ? | 1.8µM* | nt | 1.8µM* | -45%
O=C(C1CCCCC1)N1CC(=O)N2CCc3ccccc3[C@@H]2C1 | nt | nt | nt | 6%[56.1 µM] | nt | nt
COc1ccc(Br)c(C(=O)OCC(=O)NC2CCCCCCC2)c1 | 11 | ? | 1% | nt | ? | -50%
CN(C)S(=O)(=O)c1cccc(NC(=O)c2ccc(S(=O)(=O)N3CCCC3)cc2)c1 | -13 | 15% | ? | 1% | ? | 21%
C/C(=N/NS(=O)(=O)c1ccc(C)cc1C)c1c[nH]c2ccccc12 | -8 | 18µM* | ? | 6%[56.1 µM] | ? | -25%
Oc1ccc(N=Nc2nc(-c3ccccc3)c(-c3ccccc3)[nH]2)cc1 | 0 | -30% | ? | 11% | 23µM* | -28%
CC(C)C[C@@H](CC(=O)N[C@@H](CCC(=O)O)CC(=O)O)NC(=O)[C@@H]1CNCC[C@H]1NC(=O)C[C@@H](NC(=O)C[C@H](Cc1ccccc1)NC(=O)[C@@H]1CNCC[C@H]1N)C(C)C | nt | nt | nt | 2% | nt | nt
CCc1cccc(NC(=O)C2CCCN(S(=O)(=O)c3cccs3)C2)c1 (stereo not given) | -16 | ? | 16µM* | 9% | 13µM* | -7%
CCCN(CCC)C(=O)Cn1c(=O)n(Cc2ccc(C(=O)NCCc3ccc(OC)c(OC)c3)cc2)c(=O)c2ccccc21 | nt | -30% | ? | 5% | ? | 3%
Cc1nn(CC(=O)NC2CC2)c(=O)c2cc3cc(F)ccc3n12 | nt | -5% | -1% | -3% | -12% | -2%
